Screening data deposited in PubChem by National Center for Advancing Translational Sciences (NCATS).
Shown are actives, neighbours in structure and some others; about 21% of the full set was active somewhere.
HCV inhibitor: inhibitors of hepatitis C virus infection | Huh7.5.1 HCVcc-Cre infection, luciferase reporter, 44 h | Potency, µM (series often up to 41.8 µM), usual class: inhibitors | actives 3.4% (n = 340,000)
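After 44 h co-culture of compound, cells and HCVcc-Cre (~0.5 moi), substrate is added for 15 min at room temperature and luciferase measured over 15 sec. Cells were seeded at 1,000/well and pre-cultured 4 h.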
AMA1 RON2 block: inhibitors of Plasmodium falciparum AMA1-RON2 interaction; AlphaScreen AMA1-biotinylated RON2 peptide binding; Potency, µM (series often up to 58.2 µM), hits mostly inhibitors; actives 0.2% (n = 360,000); also: nearly all actives have a fitted effect of over 45% in size
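AMA1 (3D7) with his tag at 25 nM final met compounds first, then biotinylated RON2 peptide at 25 nM; detection used donor plus acceptor beads, 10 µg/mL apiece, read by AlphaScreen after 30 min at room temperature.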
CHX counter: counter-screen hit for Shiga toxin inhibitors, cycloheximide. AID 2314. actives 12% (n = 300,000). max response, %. cell reporter, cycloheximide protein synthesis inhibition counterscreen; in the data active = max response mostly above about 13%, no sharp cut-off; inactive = mostly below about 14%; also: read at 38.3 µM for the half of the compounds with a filed dose
Pf growth 48h: inhibits P. falciparum growth in the first generation, 48 h. P. falciparum luciferase growth in erythrocytes, 48 h. Potency, µM (titrated, usually from 28.7 µM), hits mostly inhibitors. actives 5.9% (n = 310,000). AID 504832
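Luminescence readout; reporter = integrated firefly luciferase in P. falciparum. RBC culture at 2% hematocrit, 0.1% parasitemia final, 37 C/5% CO2; decreased signal taken as growth inhibition.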
Shiga inhibitor: blocks Shiga toxin action in Vero cells; AID 2315; inhibition, % at 38.7 µM; actives 9.2% (n = 290,000); Vero cells, Shiga toxin protein synthesis inhibition reporter; in the data active = inhibition mostly above about 28%, no sharp cut-off; inactive = mostly below about 43%
Pf growth 96h: P. falciparum growth inhibition at 96 hour, primary screen for plastid delayed-death inhibitors. Potency, µM (titrated, usually from 28.7 µM), hits mostly inhibitors. actives 6.9% (n = 320,000). AID 504834. P. falciparum luciferase reporter growth, 96 h
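Compounds incubated with erythrocytes infected by luciferase-expressing P. falciparum (2% hematocrit, 0.05% parasitemia final) for 96 hours, 37 C in 5% CO2. Growth inhibition scored as decreased luciferase luminescence.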
Numbers stand for hits; . = inactive; ? = inconclusive; / = no result shown; [ ] = another dose, or the depositor's remark. Unless noted, calls follow the shape of the dose curve; as a rule, active = well fitted curve in the direction sought with a large enough effect; inconclusive = small, poorly fitted or top-dose-only effect, or another doubt; inactive = no such curve, though single readings can be large; an effect the other way counts as inactive or inconclusive.

SMILES | HCV inhibitor | AMA1 RON2 block | CHX counter | Pf growth 48h | Shiga inhibitor | Pf growth 96h
O=C(Nc1nc(-c2ccccn2)cs1)c1cccc(S(=O)(=O)N2CCOCC2)c1 | 3.5µM | . | / | 1µM | / | ?
COc1cccc(NS(=O)(=O)c2ccc3[nH]cc(C(=O)NC(C)c4ccccc4)c(=O)c3c2)c1 (stereo unspecified) | / | / | . | / | . | /
CC1(C)Cc2c(sc3nc(SCC(=O)N4CCOCC4)nc(N)c23)CO1 | . | . | . | . | . | ?
CC1(c2nnc(-c3ccc(F)cc3)o2)CC(c2ccccc2)=NO1 (stereo unspecified) | ? | . | . | . | . | .
COc1ccc(S(=O)(=O)N2CCCC2CNC(=O)C(=O)NCc2ccccc2Cl)cc1 (stereo unspecified) | ? | . | / | ? | / | 9.3µM
CC(C)C[C@@H](C(=O)N[C@@H](Cc1c[nH]c2ccccc12)C(N)=O)N1C[C@]2(CCCN2C(=O)[C@H](Cc2ccccc2)NC(=O)[C@H](Cc2ccccc2)NC(=O)[C@H](CCC(N)=O)NC(=O)[C@H](CCC(N)=O)NC(=O)[C@@H]2CCCN2C(=O)[C@H](CCCCN)NC(=O)[C@@H]2CCCN2C(=O)[C@@H](N)CCCNC(=N)N)CC1=O | / | / | . | / | . | /
O=C(CCNS(=O)(=O)c1cccc2nsnc12)NCCC1=CCCCC1 | ? | . | . | . | . | .
O=C(NC1CCCCCC1)c1ccc(-n2cnnc2)cc1 | . | . | . | ? | . | .
COC(=O)C1=C(c2ccc(OCc3ccccc3)cc2)C[C@@H]2CC[C@H]1N2C(=O)NCc1ccc([N+](=O)[O-])cc1 | . | . | / | / | / | /
CC(C)(C)C(=O)CN1C(=O)NC2(CCCc3ccccc32)C1=O (stereo unspecified) | . | . | . | . | . | .
COc1cc(Cl)ccc1OCc1cc(C(=O)N2CCCC(OC)C2)no1 (stereo unspecified) | . | . | 53.6 | . | 79.6 | .
COC(=O)C1=C(c2ccccc2)C[C@@H]2CC[C@H]1N2C(=O)NCc1cccc2ccccc12 | . | . | / | / | / | /
CCN(CC)C(=O)c1cccc(-c2csc(C(O)c3ccc(OC)cc3)n2)c1 (stereo unspecified) | / | . | / | / | / | /
COc1ccc(/C=C/c2nc3cc(-c4ccccc4)ccc3o2)cc1O | ? | . | 97 | ? | 100 | ?
C=CCN1C[C@H](C)N([C@H](c2ccc(C(=O)N(CC)CC)cc2)c2cccc(OC)c2)C[C@H]1C | / | / | / | 4.8µM | / | .
CN(C)/C=N/c1cnc(C(=O)c2ccc(Cl)cc2)n1C | . | . | 45 | . | 83 | .
CCc1ccc(-c2cc3c(=O)n(CC(=O)NCCCN4CCC(Cc5ccccc5)CC4)nc(C)n3n2)cc1 | ? | . | . | ? | . | ?
COC(=O)[C@]12CCCCC=C1N(CCc1ccc(OC)c(OC)c1)C(=O)[C@H](CC(=O)NCCc1ccccc1OC)C2 | / | . | / | / | / | /
O=C(/C=C/c1c[nH]c2ccccc12)c1c(O)n(CCc2ccccc2)c(=O)[nH]c1=O | . | . | 21 | . | . | .
COc1cc(NS(=O)(=O)c2ccc(-n3cccn3)cc2)cc(OC)c1 | / | . | / | / | / | /
Cc1cccc(Nc2nnc(SCC(=O)Nc3cccnc3Cl)s2)c1 | ? | . | 27.0 | . | . | ?
O=C(NC1CCCCC1)c1ccc(COCC(F)(F)F)o1 | . | . | . | . | . | .
COc1ccccc1OCCSc1nc2ccccc2c(=O)[nH]1 | ? | . | 13.8 | . | 48.2 | .
COc1cccc(-c2csc(N3CCN(C(=S)Nc4cccc(Cl)c4)CC3)n2)c1 | ? | . | . | ? | . | .
CCOC(=O)c1c(C)n(C)c2ccc(OC)c(NC(=O)CN3CCN(Cc4ccccc4)CC3)c12 | ? | . | . | 10µM | . | .
SMILES | HCV inhibitor | AMA1 RON2 block | CHX counter | Pf growth 48h | Shiga inhibitor | Pf growth 96h
c1cc2c(c(NCc3ccncc3)c1)CCCC2 | ? | . | . | 10.4µM | . | /
O=C(CCSCc1ccccc1Cl)NC1CCCCC1 | . | . | 37 | . | 95 | .
c1csc(-c2noc(CN3CCc4sccc4C3)n2)c1 | . | . | 34.3 | . | 39.3 | .
COC(=O)C1=C(c2cccc(OCc3ccccc3)c2)C[C@@H]2CC[C@H]1N2C(=O)NCc1ccc(OC)cc1 | 22µM | . | / | 7.4µM | / | ?
COc1ccc(NC(=O)CSc2ccccn2)c([N+](=O)[O-])c1 | . | . | 36.8 | . | 101.9 | .
O=C(O)C1CCCN(S(=O)(=O)c2ccc(Br)s2)C1 (stereo unspecified) | . | . | . | . | . | .
CCOC(=O)c1c(C)n(C)c2ccc(OC)c(NC(=O)CN3CCN(C4CCCCC4)CC3)c12 | . | . | . | ? | . | /
COc1ccc(C(=O)NC(C(=O)OCC(=O)Nc2sccc2C(N)=O)C(C)C)cc1 (stereo unspecified) | . | . | / | 12µM | / | .
CCn1cc(C2=NC(C(C)C)CO2)c2ccccc21 (stereo unspecified) | ? | . | . | . | . | .
Cc1cc(CCC(=O)O)c(C)cc1CCC(=O)O | . | . | . | 5.9µM | . | ?
Cc1cccc(-c2cc(NCCc3cccnc3)n3nccc3n2)c1 | / | . | / | / | / | /
O=C1N2CCCCC1(Sc1ccccc1)CCC2 (stereo unspecified) | / | . | / | / | / | /
NC(=O)c1sc2cc(C(F)(F)F)cnc2c1-c1ccccc1 | . | ? | . | ? | . | 8.28µM
COc1ccc(N2CCN(CCCNC(=O)C(=O)c3c[nH]c4ccccc34)CC2)cc1 | ? | ? | . | 3.7µM | . | 2.08µM
O=c1[nH]c(SCCOc2ccccc2)nc2ccccc12 | ? | . | . | ? | . | /
O=C(Cc1ccc(F)cc1)NC1CCCCCC1 | . | . | . | . | . | .
CCOC(=O)C1CCN(C(=O)COC(=O)c2ccc([N+](=O)[O-])o2)CC1 | . | . | / | ? | / | 11.7µM
CNc1nc(C)c([N+](=O)[O-])c(Nc2ccc(OC)cc2)n1 | . | . | . | . | . | .
Cc1ccc(S(=O)(=O)N2[C@@H](CCO)OC[C@H]2C(C)C)cc1 | / | . | / | / | / | /
COc1ccc(NC(=O)N2CCN(c3nc(-c4cccc(OC)c4)cs3)CC2)cc1 | 6.3µM | . | . | 10µM | . | ?
CCOC(=O)c1csc(NC(=O)c2ccc(N3C(=O)CCC3=O)cc2)n1 | . | . | . | . | . | .
O=C(Cc1ccccc1)N/N=C/c1ccc2c(c1)OCO2 | . | . | 33.5 | . | 72.0 | .
COc1ccccc1NC(=O)CCS(=O)(=O)c1ccc2c(c1)NC(=O)C(C)S2 (stereo unspecified) | . | . | . | . | . | .
CCCCc1nnc(NC(=O)c2ccc(N3CCCC3=O)cc2)s1 | . | . | / | . | / | .
CC(C)c1ccc(NC(=O)CCNS(=O)(=O)c2cccc3nsnc23)cc1 | ? | . | . | . | . | /
O=C(/C=C/c1c[nH]c2ccccc12)c1cccc2ccccc12 | ? | . | 28 | . | 37 | 9.3µM
C[C@H](NC(=O)c1ncn2c1C(=O)N(C)CC2)C(=O)OC(C)(C)C | / | . | / | / | / | /
